Laboratory results as given in PubChem BioAssay (EPA / NIEHS).
Records with an inconclusive call do not appear. Calls of active or inactive are those of the source. Rule for the calls: active = hit-call score of the fitted dose curve at least 0.9, where 1 is the maximum; inconclusive = response in the unintended direction; inactive = score below 0.9.

What follows are compounds tested against sheep Cyclooxygenase-1 (Cox1), PTGS1 (gene 443551) (UniProt P05979) (assay: NVS_ENZ_oCOX1: NovaScreen (NVS) Enzymatic Assay for sheep Cyclooxygenase-1 (Cox1) (AID 2283239);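 note: actives reduce cyclooxygenase activity so potencies are for inhibitors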).
Chain of sheep Cyclooxygenase-1 (Cox1), PTGS1 (gene 443551) (P05979 whole entry, looked up): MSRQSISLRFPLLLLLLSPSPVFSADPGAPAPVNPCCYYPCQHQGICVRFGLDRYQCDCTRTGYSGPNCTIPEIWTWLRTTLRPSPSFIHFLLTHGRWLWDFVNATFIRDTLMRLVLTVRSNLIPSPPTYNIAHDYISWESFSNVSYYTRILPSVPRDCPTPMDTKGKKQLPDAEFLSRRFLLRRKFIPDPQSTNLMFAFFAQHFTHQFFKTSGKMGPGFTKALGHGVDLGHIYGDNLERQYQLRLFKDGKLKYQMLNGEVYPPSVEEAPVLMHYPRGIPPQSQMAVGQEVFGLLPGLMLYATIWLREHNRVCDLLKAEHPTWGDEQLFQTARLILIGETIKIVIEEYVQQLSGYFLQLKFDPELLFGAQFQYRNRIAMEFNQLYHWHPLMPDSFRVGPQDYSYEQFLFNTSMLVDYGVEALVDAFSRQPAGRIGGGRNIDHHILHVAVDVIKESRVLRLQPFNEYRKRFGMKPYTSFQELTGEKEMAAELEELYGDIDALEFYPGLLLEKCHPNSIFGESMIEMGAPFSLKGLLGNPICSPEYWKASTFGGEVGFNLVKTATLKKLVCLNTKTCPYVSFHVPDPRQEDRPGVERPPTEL
Experimental: NVS_ENZ_oCOX1 is a biochemical, single-readout assay that uses extracted gene-proteins from Ovine seminal vesicles in a tissue-based cell-free assay. Measurements were taken 0.66 hour after chemical dosing in a 96-well plate.NVS_ENZ_oCOX1 is one of one assay component(s) measured or calculated from the NVS_ENZ_oCOX1 assay. It is designed to make measurements of enzyme activity, a form of enzyme reporter, as detected with absorbance signals by Colorimetric technology.Data from the assay component NVS_ENZ_oCOX1 was analyzed into 1 assay endpoint. This assay endpoint, NVS_ENZ_oCOX1, was analyzed in the positive analysis fitting direction relative to DMSO as the negative control and baseline of activity. Using a type of enzyme reporter, loss-of-signal activity can be used to understand changes in the enzymatic activity as they relate to the gene PTGS1. Furthermore, this assay endpoint can be referred to as a primary readout, because this assay has produced multiple assay endpoints where this one serves a enzymatic activity function. To generalize the intended target to other relatable targets, this assay endpoint is annotated to the oxidoreductase intended target family, where the subfamily is cyclooxygenase.
Binding assays used specific radioligands (tritiated, iodinated) with non-radioactive competitive displacement ligands in agonist or antagonist protocols (as indicated) and various reference compounds and inhibitors to titrate specific binding to receptors and transporters. Most enzyme assays (CYPs, kinases, phosphatases, proteases, HDACs) used recombinant protein and specific substrates (fluorescence mostly, some colorimetric and radioactive) and inhibitors, followed by a biochemical separation of substrate and product. All assays for the biochemical HTS were initially run in duplicate at a single concentration (10 uM for CYP450 assays and 25 uM for all others). […] Each assay was run with positive and negative controls, and concurrent controls on every plate. The follow-up (secondary) screen tested active chemical-pairs in concentration series, as well as a few additional assays not tested in the primary screen, some selected negative inactives, and several cases re-run in the concentration series for confirmatory purposes.

**Q.** How did the AC50 turn out when `Cc1c(O)cccc1O` was run?
**A.** The AC50 was 5.06 µM (active).

**Q.** With `CCc1occc(=O)c1O` as the compound, how does the AC50 read?
**A.** The AC50 was 0.243 µM (active).

**Q.** `C=CCCCCCCCCC=O` was tested. Which outcome did it give?
**A.** The outcome was “inactive”.

**Q.** `COc1ccc(C(=O)/C(Br)=C\C(=O)O)cc1` was tested. Which AC50 did it give?
**A.** Its AC50 is 25 µM (active).

**Q.** For `Oc1c(Cl)cc(Cl)c(Cl)c1Cl`, which outcome is on record?
**A.** The outcome was “inactive”.

**Q.** With `CCCCCCCCCCCC(C)=O` as the compound, how does the AC50 read?
**A.** The AC50 was 31.9 µM (active).

**Q.** Which AC50 does the source give for `CCCCCC1=CCCC1=O` here?
**A.** Its AC50 is 25 µM (active).

**Q.** How did the outcome turn out when `NNS(=O)(=O)c1ccc(Oc2ccc(S(=O)(=O)NN)cc2)cc1` was run?
**A.** The outcome was “inactive”.

**Q.** With `Oc1ccc(/C=C/c2cc(O)cc(O)c2)cc1` as the compound, how does the AC50 read?
**A.** The AC50 was 7.5 µM (active).

**Q.** How did the outcome turn out when `Nc1cccc(N)n1` was run?
**A.** Its outcome is “inactive”.

**Q.** With `CC1=C(O)C(=O)C(C)O1` (centres undefined) as the compound, how does the outcome read?
**A.** The outcome was “inactive”.

**Q.** How did the outcome turn out when `CC(=O)OC(C)c1ccccc1` (centres undefined) was run?
**A.** The outcome was “inactive”.

**Q.** Which outcome does the source give for `COC(OC)(C(=O)c1ccccc1)c1ccccc1` here?
**A.** Its outcome is “inactive”.

**Q.** `Nc1nc(N)nc(-c2ccccc2)n1` was tested. Which outcome did it give?
**A.** The outcome was “inactive”.
